Test results as given in PubChem BioAssay (NCATS).
Records with an inconclusive call do not appear. Calls of active or inactive are those of the source. Calls come from the whole dose curve; as a rule, active = well fitted inhibition curve with a large enough effect; inconclusive = small, poorly fitted or top-dose-only effect; inactive = flat fitted curve, though single readings scatter.

test system: not listed separately; experiment: qHTS profiling for inhibitors of Plasmodium falciparum proliferation (AID 504749); note: nearly all actives have a fitted effect of over 60% in size;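 for activity, negative = inhibition: 0% = DMSO vehicle and full inhibition = artemisinin control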; conditions: P. falciparum in erythrocytes, SYBR Green DNA, 72 h; at 28.7 µM (top of the series); parasite line B
In short: (§1)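 Infected RBCs, 0.3% parasitemia/2.5% Hct final; cpd 72 h, 37 C, 5% CO2; lysis buffer with saponin/triton/SYBR Green I, o/n RT dark; FI 485/535; norm. to artemisinin (0.29 uM) and DMSO.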
Potency is the fitted concentration of half-maximal effect.

Row | Compound | activity, negative = inhibition
1 | Cc1cc(C(C#N)c2ccc(Cl)cc2)c(Cl)cc1NC(=O)c1cc(I)cc(I)c1O (stereo not drawn) | 7.42% (inactive)
2 | CC1=C(CC(=O)O)c2cc(F)ccc2/C1=C\c1ccc(S(C)=O)cc1 (stereo not drawn) | -4.38% (inactive)
3 | Nc1ccc(S(=O)(=O)Nc2nccs2)cc1 | -2.23% (inactive)
4 | [Cl][In]([Cl])[Cl] | -19.4% (inactive)
5 | CCOC(=O)c1ccc(O)cc1 | -7.49% (inactive)
6 | O=S(=O)(O)c1cc(I)c(O)c2ncccc12 | -2.06% (inactive)
7 | NC1CCN(c2cccc(Cl)n2)CC1 | 5.51% (inactive)
8 | Cc1ccc(C(C)C)cc2c(C)ccc1-2 | -20.9% (inactive)
9 | COC(=O)C1=C(C)NC(C)=C(C(=O)OC)C1c1ccccc1[N+](=O)[O-] | -24% (inactive)
10 | CC(C)(C)NCC(O)COc1ccc(NC(=O)NC2CCCCC2)cc1 (stereo not drawn) | 2.44% (inactive)
11 | CC(CN1c2ccccc2Sc2ccccc21)N(C)C (stereo not drawn) | -0.843% (inactive)
12 | CCCCOC(=O)c1ccc(O)cc1 | 8.94% (inactive)
13 | OCc1cc(C(O)CNCCCCCCOCCCCc2ccccc2)ccc1O (stereo not drawn) | -10.7% (inactive)
14 | CC[C@@]1(c2ccccc2)NC(=O)N(C)C1=O | 13.3% (inactive)
15 | CCCCCCCCCCCCCCCC(=O)NCCO | 4.77% (inactive)
16 | CN1CCN(C2Cc3ccccc3Sc3ccc(Cl)cc32)CC1 (stereo not drawn) | -6.83% (inactive)
17 | CCCc1c(OCCCCc2nn[nH]n2)ccc(C(C)=O)c1O | -24.5% (inactive)
18 | CCOC(CN1CCN(CC(C)C(=O)c2ccccc2)CC1)c1ccccc1 (stereo not drawn) | 3.94% (inactive)
19 | Cc1c(Cl)cccc1Nc1ccccc1C(=O)O | 8.76% (inactive)
20 | CCOc1nc2cccc(C(=O)O)c2n1Cc1ccc(-c2ccccc2-c2nn[nH]n2)cc1 | -13.6% (inactive)

same assay, conditions: P. falciparum in erythrocytes, SYBR Green DNA, 72 h; parasite line A

Row | Compound | Potency
21 | CNC(=O)Oc1ccc2c(c1)[C@]1(C)CCN(C)[C@@H]1N2C | 1.58 µM (active)
22 | Cc1ccc2nc(N)[nH]c(=O)c2c1Sc1ccncc1 | 7.94 µM (active)
23 | NC(=O)N/N=C/c1ccc([N+](=O)[O-])o1 | 12.6 µM (active)

same assay, conditions: P. falciparum in erythrocytes, SYBR Green DNA, 72 h; parasite line B

Row | Compound | Potency
24 | CNC(=O)Oc1ccc2c(c1)[C@]1(C)CCN(C)[C@@H]1N2C | 2 µM (active)
25 | Cc1ccc2nc(N)[nH]c(=O)c2c1Sc1ccncc1 | 11.2 µM (active)
26 | Cc1cc(N)c2ccccc2[n+]1CCCCCCCCCC[n+]1c(C)cc(N)c2ccccc21 | 14.1 µM (active)

test system: 3D7; experiment: as above; conditions: P. falciparum in erythrocytes, SYBR Green DNA, 72 h; series mostly up to 28.7 µM; activity, negative = inhibition: at the top concentration
In short: as §1

Row | Compound | activity, negative = inhibition | Potency
27 | Cc1cc(C(C#N)c2ccc(Cl)cc2)c(Cl)cc1NC(=O)c1cc(I)cc(I)c1O (stereo not drawn) | -11.6% (inactive) | –
28 | CC1=C(CC(=O)O)c2cc(F)ccc2/C1=C\c1ccc(S(C)=O)cc1 (stereo not drawn) | -11.7% (inactive) | –
29 | CNC(=O)Oc1ccc2c(c1)[C@]1(C)CCN(C)[C@@H]1N2C | – | 3.55 µM (active)
30 | Nc1ccc(S(=O)(=O)Nc2nccs2)cc1 | 3.6% (inactive) | –
31 | CC(C)(C)C(=O)C(Oc1ccc(Cl)cc1)n1ccnc1 (stereo not drawn) | – | 10 µM (active)
32 | CCOC(=O)c1ccc(O)cc1 | 4.8% (inactive) | –
33 | COCCOC(=O)C1=C(C)NC(C)=C(C(=O)OC/C=C/c2ccccc2)C1c1cccc([N+](=O)[O-])c1 (stereo not drawn) | – | 12.6 µM (active)
34 | O=S(=O)(O)c1cc(I)c(O)c2ncccc12 | 3.18% (inactive) | –
35 | NC1CCN(c2cccc(Cl)n2)CC1 | -0.566% (inactive) | –
36 | Cc1ccc(C(C)C)cc2c(C)ccc1-2 | 0.244% (inactive) | –
37 | COC(=O)C1=C(C)NC(C)=C(C(=O)OC)C1c1ccccc1[N+](=O)[O-] | -16.4% (inactive) | –
38 | CC(C)(C)NCC(O)COc1ccc(NC(=O)NC2CCCCC2)cc1 (stereo not drawn) | -2.29% (inactive) | –
39 | CC(CN1c2ccccc2Sc2ccccc21)N(C)C (stereo not drawn) | 3.3% (inactive) | –
40 | Nc1ccc(S(=O)(=O)Nc2ccc(Cl)nn2)cc1 | 1.72% [at 12.8 µM] (inactive) | –
41 | C[C@]12C[C@H](O)[C@H]3[C@@H](CCC4=CC(=O)CC[C@@]43C)[C@@H]1CC[C@@H]2C(=O)CO | -1.23% (inactive) | –
42 | CCCCOC(=O)c1ccc(O)cc1 | -2.49% (inactive) | –
43 | NC(=O)N/N=C/c1ccc([N+](=O)[O-])o1 | – | 8.91 µM (active)
44 | OCc1cc(C(O)CNCCCCCCOCCCCc2ccccc2)ccc1O (stereo not drawn) | -19.7% (inactive) | –
45 | CC[C@@]1(c2ccccc2)NC(=O)N(C)C1=O | 0.283% (inactive) | –
46 | CCCCCCCCCCCCCCCC(=O)NCCO | 2.37% (inactive) | –
47 | Cc1cc(N)c2ccccc2[n+]1CCCCCCCCCC[n+]1c(C)cc(N)c2ccccc21 | – | 0.708 µM (active)
48 | O=C1NS(=O)(=O)c2ccccc21 | -2.75% (inactive) | –
49 | CN1CCN(C2Cc3ccccc3Sc3ccc(Cl)cc32)CC1 (stereo not drawn) | -22% (inactive) | –
50 | CNCCCC1c2ccccc2C=Cc2ccccc21 | 0.164% [at 12.8 µM] (inactive) | –
51 | CCCc1c(OCCCCc2nn[nH]n2)ccc(C(C)=O)c1O | -12.3% (inactive) | –
52 | CCOC(CN1CCN(CC(C)C(=O)c2ccccc2)CC1)c1ccccc1 (stereo not drawn) | 3.34% (inactive) | –
53 | Cc1c(Cl)cccc1Nc1ccccc1C(=O)O | -9.31% (inactive) | –
54 | CCOc1nc2cccc(C(=O)O)c2n1Cc1ccc(-c2ccccc2-c2nn[nH]n2)cc1 | -14.8% (inactive) | –

test system: 7G8; experiment: as above; conditions: P. falciparum in erythrocytes, SYBR Green DNA, 72 h; series mostly up to 28.7 µM; activity, negative = inhibition: at the top concentration
In short: as §1

Row | Compound | Potency | activity, negative = inhibition
55 | CC(C(O)c1ccc(O)cc1)N1CCC(Cc2ccccc2)CC1 (stereo not drawn) | 8.91 µM (active) | –
56 | CNC(=O)Oc1ccc2c(c1)[C@]1(C)CCN(C)[C@@H]1N2C | 2.24 µM (active) | –
57 | CSc1ccc2c(c1)N(CCC1CCCCN1C)c1ccccc1S2 (stereo not drawn) | 5.62 µM (active) | –
58 | Nc1ccc(S(=O)(=O)Nc2nccs2)cc1 | – | -9.59% (inactive)
59 | [Cl][In]([Cl])[Cl] | 2 µM (active) | –
60 | Cc1ccc2nc(N)[nH]c(=O)c2c1Sc1ccncc1 | 5.62 µM (active) | –
61 | CC(C)(C)C(=O)C(Oc1ccc(Cl)cc1)n1ccnc1 (stereo not drawn) | 7.94 µM (active) | –
62 | CCOC(=O)c1ccc(O)cc1 | – | -14% (inactive)
63 | COCCOC(=O)C1=C(C)NC(C)=C(C(=O)OC/C=C/c2ccccc2)C1c1cccc([N+](=O)[O-])c1 (stereo not drawn) | 7.94 µM (active) | –
64 | CN(C)CCCN1c2ccccc2Sc2ccc(Cl)cc21 | 10 µM (active) | –
65 | CC(CN1c2ccccc2Sc2ccccc21)N(C)C (stereo not drawn) | 8.91 µM (active) | –
66 | Nc1ccc(S(=O)(=O)Nc2ccc(Cl)nn2)cc1 | – | 0.298% [at 12.8 µM] (inactive)
67 | C[C@]12C[C@H](O)[C@H]3[C@@H](CCC4=CC(=O)CC[C@@]43C)[C@@H]1CC[C@@H]2C(=O)CO | – | -10.7% (inactive)
68 | NC(=O)N/N=C/c1ccc([N+](=O)[O-])o1 | 10 µM (active) | –
69 | OCCN1CCN(CCCN2c3ccccc3Sc3ccc(Cl)cc32)CC1 | 4.47 µM (active) | –
70 | Cc1cc(N)c2ccccc2[n+]1CCCCCCCCCC[n+]1c(C)cc(N)c2ccccc21 | 0.0355 µM (active) | –
71 | O=C1NS(=O)(=O)c2ccccc21 | – | -12.9% (inactive)
72 | CN1CCN(C2Cc3ccccc3Sc3ccc(Cl)cc32)CC1 (stereo not drawn) | 8.91 µM (active) | –
73 | CSc1ccc2c(c1)C(N1CCN(C)CC1)Cc1ccccc1S2 (stereo not drawn) | 10 µM (active) | –
74 | CNCCCC1c2ccccc2C=Cc2ccccc21 | 5.62 µM (active) | –
75 | CCCc1c(OCCCCc2nn[nH]n2)ccc(C(C)=O)c1O | 12.6 µM (active) | –
76 | CCOC(CN1CCN(CC(C)C(=O)c2ccccc2)CC1)c1ccccc1 (stereo not drawn) | 11.2 µM (active) | –
77 | CCOc1nc2cccc(C(=O)O)c2n1Cc1ccc(-c2ccccc2-c2nn[nH]n2)cc1 | 8.91 µM (active) | –
78 | Oc1ccc(C(O)CNCCCCCCNCC(O)c2ccc(O)c(O)c2)cc1O (stereo not drawn) | 3.55 µM (active) | –
